# What was measured:
# Assay in all cases: PBM binding z-score (relative to random genomic background probes); higher = stronger binding; sequences stand for … in GC…GCGATTGACAGCGTAGAATGAAGG
# [1] = test system: PPARg:RXRa DBDmut IVT, anti-RXR (DBD mutation: RXRa K156A/R161A, NR concentration 270 nM, RXRa partner concentration 90 nM)
# Summary of the method: (§1)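 Binding z-scores were set against random background probes. The data came from custom Agilent 4×180K protein-binding microarrays carrying double-stranded probes with 34-nt variable regions, incubated 1 h with ligand-free nuclear receptor dimers. Partner-specific antibodies detected binding, and scanned fluorescence was regression-normalized.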
# [2] = test system: PPARg:RXRa IVT, anti-PPARg (NR concentration 270 nM, RXRa partner concentration 90 nM)
# Summary of the method: as §1
# [3] = test system: PPARg DBDmut:RXRa IVT, anti-PPARg (DBD mutation: PPARg1 K132A/R137A, NR concentration 270 nM, RXRa partner concentration 90 nM)
# Summary of the method: as §1
# [4] = test system: PPARg DBDmut IVT, anti-PPARg (DBD mutation: PPARg1 K132A/R137A, NR concentration 270 nM)
# Summary of the method: as §1
# [5] = test system: PPARg homodimer (NR concentration 180 nM)
# Summary of the method: as §1
# [6] = test system: PXR:RXRa (NR concentration 270 nM, RXRa partner concentration 90 nM)
# Summary of the method: as §1
# [7] = test system: PXR homodimer (NR concentration 270 nM)
# Summary of the method: as §1
# [8] = test system: RARa:RXR (NR concentration 270 nM, RXRa partner concentration 90 nM)
# Summary of the method: as §1
# [9] = test system: RARa homodimer (NR concentration 270 nM)
# Summary of the method: as §1
# [10] = test system: RARb:RXRa (NR concentration 270 nM, RXRa partner concentration 90 nM)
# Summary of the method: as §1
# [11] = test system: RARb homodimer (NR concentration 270 nM)
# Summary of the method: as §1
# [12] = test system: RARg:RXRa (NR concentration 270 nM, RXRa partner concentration 90 nM)
# Summary of the method: as §1
# [13] = test system: RARg homodimer (NR concentration 270 nM)
# Summary of the method: as §1
# [14] = test system: RXRa DBDmut IVT, anti-RXR (DBD mutation: RXRa K156A/R161A, NR concentration 90 nM)
# Summary of the method: as §1
# [15] = test system: RXRa homodimer (NR concentration 180 nM)
# Summary of the method: as §1
# [16] = test system: THRa:RXRa (NR concentration 90 nM, RXRa partner concentration 90 nM)
# Summary of the method: as §1
# [17] = test system: THRa homodimer (NR concentration 90 nM)
# Summary of the method: as §1
# [18] = test system: VDR homodimer (NR concentration 270 nM)
# Summary of the method: as §1
Sequence,PBM binding z-score [1],PBM binding z-score [2],PBM binding z-score [3],PBM binding z-score [4],PBM binding z-score [5],PBM binding z-score [6],PBM binding z-score [7],PBM binding z-score [8],PBM binding z-score [9],PBM binding z-score [10],PBM binding z-score [11],PBM binding z-score [12],PBM binding z-score [13],PBM binding z-score [14],PBM binding z-score [15],PBM binding z-score [16],PBM binding z-score [17],PBM binding z-score [18]
AGAACGAGGGCAATTAGTTGATAGCACGGGTGGC,3.45,2.65,0.442,-0.255,0.218,0.729,1.02,0.412,0.215,2.06,1.14,1.37,1.89,2.01,0.935,0.962,-0.172,1.41
AGAACGAGGGCAATGGGTTGATAGCACGGGTGGC,3.27,3.01,0.598,-0.394,1.19,1.48,4.66,0.466,0.403,2.4,1.6,1.47,1.68,1.84,1.09,1.12,0.645,4.19
GCTTACGGGTCAAAGGTTATAGCATGAATAGAAT,4.91,5.87,1.16,0.991,2.12,6.26,0.29,8.55,0.989,4.79,3.25,6.76,4.71,2.42,9.18,4.02,0.25,1.58
CGTCATAGTTCAACTAAGGTAACGTAAAGCACGC,0.114,1.07,0.48,1.14,1.81,3.86,1.23,2.73,1.04,3.59,2.62,3.44,3.83,2.38,2.7,5.14,1.9,1.51
TGAGTGAGGTTATAAGATCAGGGAACGTTGCAAA,-0.596,0.754,0.555,-0.0846,0.652,0.754,0.0305,1.06,0.466,1.25,0.44,1.43,1.12,0.109,1.88,1.59,0.117,0.655
TCATATAGGTAAATGCTAGGAGAAAGTCCGATCT,3.74,1.59,1.52,1.09,0.813,0.458,0.215,0.385,0.843,0.136,-0.501,0.278,0.46,1.67,0.597,-0.0458,-0.197,-0.0177
GCTCGGAGGAGAAGGTCAGAGCTTTGTCCGTAGA,-0.348,0.169,-0.938,-2.35,0.184,1.06,-1.02,1.58,-1,2.3,2.4,2.15,2.28,-0.281,2.08,1.15,-0.793,-0.592
GCTATTCGTTGAAAGGGCAACCGAATGATTCTCG,0.00432,0.413,0.733,0.234,0.801,0.591,-0.255,0.689,0.463,1.8,1.85,1.23,1.21,0.319,0.916,0.348,-0.335,-0.329
AATACAGGGTCATCGTAGGCCAGATTACGCACAG,2.88,4.16,2.1,1.86,3.02,5.14,0.561,5.6,0.954,4.27,3.54,5.85,4.96,3.82,6.58,4.42,1.56,3.35
ATATGTAGGTTAGCTGGGGTCTTTCAGACTAGGC,6.49,5.47,0.793,0.845,0.937,1.68,0.227,0.915,0.444,0.946,0.902,0.713,0.709,0.448,0.914,3.67,0.871,0.329
GCTTCTAGATCAAGGTTAAGAAAGACTAAGCTAA,0.942,0.862,-0.0506,0.106,0.0754,0.437,0.0298,0.885,-0.746,0.841,0.106,0.25,0.347,0.0774,0.547,1.16,-0.453,-0.36
CCGACTGGGGCAGAAAGGTGACCATACCATCCGG,1.97,2.21,-0.413,-1.14,0.473,-0.192,-0.34,0.197,-0.0337,1.19,1.8,0.634,0.776,-0.975,0.533,0.282,-0.472,-0.595
TCGAGTAGGTTACCAATGGGGCATCCAGCTTTCT,3.43,2.56,-0.589,-0.544,-0.353,-0.193,-0.691,0.352,-1.07,1.03,0.918,1.39,0.452,-0.00896,0.647,-0.146,-0.638,-0.823
TATGCTAGGTCAGTTGGTCAGCTAACGAGCTGCC,1.61,2.75,1.5,0.759,0.0439,0.247,-0.553,0.47,-0.649,3.04,2.5,2.62,3.34,-0.0461,1.06,1.3,0.034,-0.256
TCATATAGGTAAAAGGTGAAGGTCGGTGTGGTAA,5.58,5.14,1.14,0.439,1.92,2.15,1.34,3.07,1.51,2.28,2.64,2.21,1.23,1.73,3.05,1.94,1.05,0.941
TGTCAAAGATCAAAGGTAACGTAAGTATCCACAC,-0.516,2.24,1.24,1.01,0.484,1.26,-0.19,2.22,0.426,1.02,0.261,1.26,0.761,-0.668,2.36,1.54,-0.401,-0.267
ACTATTAGTTGAGACGAGGGCAATCGATAGGTTG,0.458,0.2,0.805,0.52,0.357,1.46,0.418,1.25,0.603,0.918,0.955,0.898,0.973,0.801,0.517,2.22,-0.15,1.06
TCTGCTAAGTCAGTTGGTCAGCTAACGAGCTGCC,0.523,0.0659,-0.684,-0.363,-1.05,-0.607,-0.707,-0.273,-1.36,0.0945,-0.3,-0.611,-0.521,-0.0698,-0.61,-0.628,-0.977,-0.941
ATCTCTAGGTAATGTTCAGTGAAAGATCGATAGA,2.57,1.63,1.27,1.25,0.598,0.381,0.219,0.543,0.802,0.148,-0.207,0.262,0.561,0.333,0.234,0.493,0.382,0.364
GGAACGAGGGCATTCGAATTGATAGCATGGCGAT,3.02,2.16,-0.249,-0.176,-0.045,0.719,0.241,0.841,-0.483,1.9,0.601,1.21,1.55,3.14,0.908,0.827,-0.231,1.99
CCTAGCAGTCCAGGGTCACTCAAGCATTTCGCTT,-0.136,0.647,-1.3,-1.13,1.01,2.58,2.51e-05,3.02,-0.3,2.33,2.5,2.77,2.03,1.07,3.27,2.95,1.64,1.7
ATCTCCAGGTAAAGATAGTTCAGTGAATGCAAAT,0.28,0.419,1.11,1.09,0.798,1.1,1.1,0.0525,1.34,0.907,1.03,0.342,0.839,0.0268,-0.000636,1.06,0.451,0.711
TCTGCTAGGTCCGTTGGTCAGCTAACGAGCTGCC,0.439,-0.053,-0.86,0.217,-1.34,-0.511,-1.26,-0.446,-1.4,-0.0528,-0.396,-0.454,-0.542,0.392,-0.5,-0.748,-1.13,-0.592
TAGCCTAGGTCATTGAGGGGCCAGTATAGAAAGC,1.9,2.84,0.198,0.125,2.84,2.36,-0.0238,3.39,-0.506,3.93,2.97,5.82,4.34,1.59,2.82,3.05,0.714,1.16
TCTAGTTGGTCACGGAGGTCACACATGACGGGTA,2.5,4.34,1.38,0.722,2.93,4.71,1.67,4.56,1.18,4.01,4.7,4.74,4.94,1.1,4.96,3.73,2.5,3.54
TCTAGCGGGCCAGAGGGTCACTCAAGAGGTACGG,0.727,0.801,-0.857,-1.59,-0.0821,1.64,-0.599,2.17,-0.431,2.2,2.86,2.61,1.98,0.0957,2.37,1.51,-0.522,0.587
ATATGTAGGTTATCGGGGCATTCAGTTTGCGCAT,7.24,7.25,3.45,3.12,2.07,1.72,3,1.04,1.6,1.7,1.53,1.3,1.24,1.35,1.25,1.49,1.4,2.14
TCATATAGGTAAAAGGTGAAAGCCGGTGTGGTAA,5.44,4.98,0.678,1.17,1.42,1.58,0.293,2.92,0.942,1.95,1.74,2.11,0.955,1.45,2.92,1.56,8.19e-05,-0.0743
ACTTACGGGTCAACGATGTTATAGCACGCGTATA,3.44,3.78,1.72,1.54,2.59,3.49,0.444,4.41,0.951,4.09,3.01,5.25,5,2.19,5.56,2.76,0.387,1.21
